This is an account of results in PubChem BioAssay (Tox21).

The structures appear in SMILES notation. Values joined by “and” are separate entries in the source; they are usually repeats but may differ in a detail not shown here. Equal values may be shown once. Inconclusive results are not listed. A call without a number means that no potency is given here. Some compounds were tested as several samples or in several runs, with calls that do not always agree. Active and inactive are the calls of the source. Calls come from the whole dose curve.
Potency is the fitted concentration of half-maximal effect.

This assay deals with Progesterone receptor (Homo sapiens) (UniProt P06401). The assay is described as follows: qHTS assay to identify small molecule agonists of the progesterone receptor (PR) signaling pathway (AID 1346784). Note: nearly all actives have a fitted effect of over 30% in size. As to conditions: PR-UAS-bla HEK293T, beta-lactamase FRET ratio, 16 h; series mostly up to 92.4 µM. The text has this: U.S. Tox21 Program National Center for Advancing Translational Sciences [NCATS] NIH Chemical Genomics Center [NCGC] U.S. Environmental Protection Agency [EPA] National Institutes of Environmental Health Sciences [NIEHS] National Toxicology Program [NTP] U.S. Food and Drug Administration [FDA] […] Endocrine disrupting chemicals (EDCs) and their interactions with steroid hormone receptors like PR causes disruption of normal endocrine function. To identify the compounds that activate PR signaling, a PR-UAS-bla GripTite cell line i.e. PR-UAS-bla HEK 293T (Invitrogen, Carlsbad, CA, USA) containing a beta-lactamase reporter gene under the control of an Upstream Activator Sequence (UAS) was used to screen Tox21 10K compound library.
Progesterone receptor (Homo sapiens), sequence (P06401 whole entry, looked up): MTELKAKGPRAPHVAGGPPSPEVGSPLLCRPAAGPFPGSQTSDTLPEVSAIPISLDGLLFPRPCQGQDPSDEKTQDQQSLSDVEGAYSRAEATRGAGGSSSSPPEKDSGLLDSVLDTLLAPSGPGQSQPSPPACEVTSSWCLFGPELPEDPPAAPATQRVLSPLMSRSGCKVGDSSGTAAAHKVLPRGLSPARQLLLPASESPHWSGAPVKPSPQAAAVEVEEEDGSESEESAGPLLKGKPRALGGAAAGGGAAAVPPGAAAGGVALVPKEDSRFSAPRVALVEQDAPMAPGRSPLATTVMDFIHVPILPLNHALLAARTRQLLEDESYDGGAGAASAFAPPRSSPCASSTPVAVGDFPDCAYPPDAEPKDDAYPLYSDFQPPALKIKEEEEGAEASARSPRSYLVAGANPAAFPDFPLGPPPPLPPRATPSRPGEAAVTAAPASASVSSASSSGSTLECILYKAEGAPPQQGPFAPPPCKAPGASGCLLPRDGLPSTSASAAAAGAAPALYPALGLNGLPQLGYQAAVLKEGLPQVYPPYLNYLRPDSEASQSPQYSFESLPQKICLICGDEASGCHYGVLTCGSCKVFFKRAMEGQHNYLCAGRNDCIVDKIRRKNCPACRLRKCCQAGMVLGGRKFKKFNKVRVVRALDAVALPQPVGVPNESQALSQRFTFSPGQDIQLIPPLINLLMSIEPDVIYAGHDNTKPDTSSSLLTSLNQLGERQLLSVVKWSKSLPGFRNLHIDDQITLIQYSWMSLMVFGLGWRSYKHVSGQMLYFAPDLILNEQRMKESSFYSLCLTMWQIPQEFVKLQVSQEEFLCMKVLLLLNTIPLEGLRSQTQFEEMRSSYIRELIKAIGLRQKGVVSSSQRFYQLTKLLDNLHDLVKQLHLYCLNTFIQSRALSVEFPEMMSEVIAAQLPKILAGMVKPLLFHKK
Tox21 Assay Protocol Summary: PR-UAS-bla HEK 293T cells were dispensed at 3,000 cells/5 uL of assay medium containing 2% charcoal stripped FBS per well into black wall/clear-bottom 1536-well plates using a Multidrop Combi (ThermoFisher Scientific, Waltham, MA) dispenser. After the assay plates were incubated at a 37C and 5% CO2 for 6hr, 23 nL of compounds dissolved in DMSO, positive controls or DMSO only was transferred to the assay plate by a Pintool station (Kalypsys, San Diego, CA). The plates were incubated at 37C and 5% CO2 for 16hr. Then 1 uL of LiveBLAzer B/G FRET substrate was added using a BioRAPTR FRD (Flying Reagent Dispenser, Aurora Discovery, San Diego, CA). After the plates were incubated at room temperature for 2 hours, fluorescence intensity was measured by an Envision plate reader (PerkinElmer, Shelton, CT).
Turning to `O=[N+]([O-])O`, the Potency entry was “inactive”.
With `N#CS`, the Potency result was “inactive”.
Consider `O=C(O)C(Cl)(Cl)Cl`, for which the Potency entry is “inactive”.
Take `O=c1[nH]c(=O)n(Cl)c(=O)n1Cl`: the Potency result is “inactive”.
For the compound `CCCn1cc[n+](C)c1`, the Potency result is “inactive”.
Turning to `Cc1cc(Cl)ccc1OCC(=O)O`, the Potency entry is “inactive”.
Consider `CCCC[n+]1ccccc1`, for which the Potency entry was “inactive”.
For the compound `CC[N+]1(C)CCCC1`, the Potency was 19.8 µM (active) and inactive.
As for `COc1ccc(N)cc1`, the Potency entry was “inactive”.
For `CCCC[n+]1ccccc1C`, the Potency result was “inactive”.
In the case of `O=C(O)C(Cl)Cl`, the Potency entry was “inactive”.
On to `CCCCCCCCCCn1cc[n+](C)c1`, for which the Potency entry is “inactive”.
With `COc1ccccc1N`, the Potency result is “inactive”.
As to `COP(=O)(OC)OC=C(Cl)Cl`, the Potency entry is “inactive”.
Take `CCCCCCCCCCCC(=O)O`: the Potency result was “inactive”.
Take `CCCC[N+]1(C)CCCC1`: the Potency result is “inactive”.
As to `CCCCCCCCCCCCn1cc[n+](C)c1`, the Potency result is “inactive”.
In the case of `CNC` it was “inactive”; in that of `O=[N+]([O-])c1ccccc1O`, “inactive”; in that of `CCCCCCCCCCCCCCCCn1cc[n+](C)c1`, “inactive”.
`O=P1(N(CCCl)CCCl)NCCCO1` (stereo not given): the Potency entry is “inactive”.
In the case of `Nc1ccc(-c2ccc(N)cc2)cc1` it was “inactive”; in that of `O=C(O)COc1ccc(Cl)cc1Cl`, “inactive”; in that of `C[N+](C)(C)Cc1ccccc1`, “inactive”.
In the case of `O=C(O)CC(O)(CC(=O)O)C(=O)O` it was “inactive and 87.8 nM (active)”; in that of `CC[N+](CC)(CC)CC`, “inactive”; in that of `CCCCCC[n+]1ccccc1`, “inactive”.
In the case of `Cc1cc(-c2ccc(N)c(C)c2)ccc1N` it was “inactive”; in that of `CCCCn1cc[n+](C)c1C`, “inactive”; in that of `OCCOc1ccccc1`, “inactive”.
`CCC(=O)C(CC(C)N(C)C)(c1ccccc1)c1ccccc1` (stereo not given): the Potency entry is “inactive”.
`CCn1cc[n+](C)c1C`: the Potency result is “inactive”.
With `CCNc1nc(Cl)nc(NCC)n1`, the Potency result is “inactive”.
As for `CCCCCCCCn1cc[n+](C)c1`, the Potency entry is “inactive”.
On to `O=C(O)c1nc(Cl)ccc1Cl`, for which the Potency entry was “inactive”.
As for `Nc1ccccc1`, the Potency result was “inactive”.
On to `CC[n+]1ccccc1`, for which the Potency result was “inactive”.
In the case of `Oc1cccc2cccnc12` it was “inactive”; in that of `CC(Cl)(Cl)C(=O)O`, “inactive”.
Consider `C1CCC(NC2CCCCC2)CC1`, for which the Potency result is “inactive”.
